Inconclusive results are not listed. Values without a mark were called inactive. The source made the active and inactive calls. Unless noted, calls come from the whole dose curve; as a rule, active = well fitted curve in the direction sought with a large enough effect in the repeat runs; inconclusive = weak or mixed curves; inactive = no such curve, though single readings can be large; an effect the other way counts as inactive or inconclusive.

A short description of experiment [1]: qHTS assay to identify small molecule antagonists of the estrogen related receptor (ERR) signaling pathway - cell viability counter screen (AID 1224818). Note: series mostly up to about 46 µM. In a few lines: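 Compounds dissolved in DMSO were applied to ERR cells seeded at 2,000 per well 6 h earlier. Cell viability followed 17.5 h later via 30-min CellTiter-Fluor fluorescence.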
Experiment [2] is described as follows: qHTS assay to identify small molecule agonists of the estrogen related receptor (ERR) signaling pathway (AID 1224820). Note: potency is the fitted concentration of half-maximal effect. In a few lines: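 Luminescence readout (One-Glo, 30 min RT) from NTP-supplied ERR cell line exposed to compounds for 18 h at 37 C. Cells seeded 2,000 per well and pre-incubated 6 h before pin-tool compound transfer.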
For orientation: qHTS replaces the single test concentration by a dilution series.

The nature of experiment [3]: qHTS assay to identify small molecule agonists of the estrogen related receptor signaling pathway with the pleiotropic PPARgamma coactivator (PGC) (AID 1224823). Note: potency is the fitted concentration of half-maximal effect. In a few lines:
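Luminescence readout (One-Glo, 30 min RT) from PGC/ERR cell line treated 18 h at 37 C with pin-tool-delivered DMSO compound solutions; cells plated 6 h before dosing. Quantitative HTS format.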

Experiment [4] is described as follows: qHTS assay to identify small molecule antagonists of the estrogen related receptor signaling pathway with the pleiotropic PPARgamma coactivator (PGC) cell viability counter screen (AID 1224822; note: potency is the fitted concentration of half-maximal effect). In a few lines: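 Counter screen for cell viability: PGC/ERR cells, 6 h pre-incubation after plating, 17.5 h compound exposure at 37 C, fluorescence from CellTiter-Fluor after 30 min.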

The nature of experiment [5]: qHTS assay to identify small molecule antagonists of the estrogen related receptor (ERR) signaling pathway (AID 1224819; note: nearly all actives have a fitted effect of over 50% in size; note: potency is the fitted concentration of half-maximal effect). In a few lines: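 Compounds dissolved in DMSO were pin-transferred onto ERR cells that had been plated 6 h earlier, and cells were then incubated 18 h at 37 C; signal was luciferase luminescence via One-Glo.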
The subject of experiment [6] is estrogen-related receptor alpha (ERRalpha) with PGC-1alpha coactivator, human. Kind of experiment: qHTS assay to identify small molecule antagonists of the estrogen related receptor signaling pathway with the pleiotropic PPARgamma coactivator (PGC) (AID 1224821; calls by dose curve;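 note: series mostly up to about 46 µM; lower luminescence signal means antagonism of PGC/ERR signalling; nearly all actives have a fitted effect of over 50% in size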). In a few lines: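 PGC/ERR reporter cells; 6 h pre-incubation 37 C/5% CO2; pin-tool compound in DMSO, 18 h 37 C; One-Glo added, 30 min RT; luminescence read. qHTS antagonist mode.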

In the case of `CCCN1CCc2cccc3c2[C@H]1Cc1ccc(O)c(O)c1-3`, the Potency entry in experiment [1], in experiment [2] and in experiment [3] was “inactive” throughout.

For the compound `O=[N+]([O-])/C=C/c1ccc2c(c1)OCO2`, the Potency entry in experiment [2] and in experiment [3] was “inactive” in each case. Further, the Potency in experiment [4] is 22000 nM (active).

As to `CCCC[N+]1(C)C2CC(OC(=O)[C@H](CO)c3ccccc3)CC1C1OC12` (some centres undefined), the Potency result in experiment [1] and in experiment [4] was “inactive” throughout.

Turning to `CCS(=O)(=O)Nc1cccc(C(=C2CCCCC2)c2cnc[nH]2)c1`, the Potency result in experiment [1], in experiment [2], in experiment [4] and in experiment [3] was “inactive” in each case.

Regarding `CC[C@@H](C(N)=O)N1CCCC1=O`, the Potency result in experiment [1] and in experiment [4] was “inactive” throughout.

For `c1ccc2c(c1)[I+]c1ccccc1-2`, in experiment [5], the Potency was 31 nM (active). Also, the Potency entry in experiment [2] and in experiment [3] was “inactive” in each case.

As for `CC(=O)c1c(O)c(C)c(O)c(Cc2c(O)c3c(c(C(=O)/C=C/c4ccccc4)c2O)OC(C)(C)C=C3)c1O`, the Potency result in experiment [2] and in experiment [3] was “inactive” in each case. In addition, the Potency in experiment [4] was 3480 nM (active).

For `CCCCCCCCCCCCCC(=O)O[C@@H]1[C@@H](C)[C@@]2(O)[C@@H](C=C(CO)C[C@@]3(O)C(=O)C(C)=C[C@@H]23)C2C(C)(C)[C@@]21OC(C)=O` (some centres undefined), the Potency entry in experiment [5] and in experiment [6] was “inactive” each time. The Potency in experiment [2] is 8.72 nM (active); in experiment [3], 6.71 nM (active).

(Values after PubChem BioAssay (Tox21).)
